Screen size: about 13,000 compounds; about 3,200 (25%) showed an effect of 50% or more. Some of the results follow.

The subject of this experiment is P. falciparum stage V gametocytes. Set-up: BacTiter-Glo ATP luminescence viability of purified stage V gametocytes in 384-well plates, per cent inhibition versus DMSO. Conditions: 48 h, 5 µM; inhibitor.
For the compound `N#Cc1ccccc1C(=O)N(Cc1cncn1Cc1cccc(F)c1)CC1CC1` [TCMDC-132459], the “% Inhibition” value came to -1.299%.
With `Cc1cc(-c2ncc[nH]2)ccc1-c1ccc(C(=O)N2CCc3cc4c(cc32)C2(CCN(C)CC2)CO4)cc1` [TCMDC-139079] the figure was -8.812%; with `Cc1cccc(NC(=O)Nc2ccc(I)c(OCCN(C)C)c2)c1C` [TCMDC-139124], -5.088%; with `C#CCOc1ccc2ccccc2c1CNCCCCCCNCc1c(OCC#C)ccc2ccccc12` [TCMDC-137838], 115.4%.
On to `COc1cc(OC)c(NC(=O)COc2ccc(C)cc2)cc1Cl` [TCMDC-123682], for which the “% Inhibition” value is listed as 23.04%.
With `CCCc1c(C(=O)Nc2ccc3c(c2)CCN(C2CCC2)CC3)cnn1-c1ccc(Cl)cc1` [TCMDC-136081] the figure was 40.23%; with `CC(C)(C)c1ccc(-c2csc(NC(=O)CC(c3ccccc3)c3ccccc3)n2)cc1` [TCMDC-124604], -3.611%.
Then `CC(C)Sc1ccc(Cl)cc1CON1C(N)=NC(N)=NC1(C)C` [TCMDC-131322], with 57.4%.
`CCn1c(-c2nonc2N)nc2c(C#CC(C)(C)O)ncc(OCCNCCc3ccc(OC)cc3)c21` [TCMDC-136364]: the “% Inhibition” value was found to be 100.7%.
Then `O=C(Nc1ccc(F)cc1)NC1CCN(c2ccnc3ccccc23)C1` (stereo not drawn) [TCMDC-133577], with 52.59%; and `c1ccc(CN2CCC(NCc3ccccc3-c3cccc(CNC4CCCC4)c3)CC2)cc1` [TCMDC-140472], with 106.9%.
As to `N=C(NCC1CC1c1ccccc1)c1cccc(C(=N)NCC2CC2c2ccccc2)n1` (stereo not drawn) [TCMDC-137456], the “% Inhibition” value worked out at 113.7%.
Then `CC(O)C1CCCCN1C(=O)c1cccc(-c2cccc(-c3nc4cc(F)ccc4[nH]3)c2)c1` (stereo not drawn) [TCMDC-132339], with 25.33%.
With `CCCC(C)N(Cc1ccc(C(C)(C)C)cc1)C(=O)c1ccc(OC)cc1` (centres unmarked) [TCMDC-139782], the “% Inhibition” value turned out to be 14.81%.
Take `COc1ccc(Oc2ccc(-c3c(C)[nH]c(C)cc3=O)cc2)cc1` [TCMDC-137401]: the “% Inhibition” value came out at 68.99%.
Then `Cc1nc2nc(N)nc(N)c2c(C)c1Cc1ccc(Cl)cc1` [TCMDC-137659], with 18.29%; and `CC1(C)N=C(N)N=C(N)N1OCCOc1ccc(Cc2ccccc2)cc1` [TCMDC-131618], with 0.9057%.
With `CN(C)CCCN(C)C(=O)c1cc2cc(-c3ccccc3)ccc2n1S(=O)(=O)c1ccccc1` [TCMDC-139127] the figure was 25.92%.
With `OC1CCCN(Cc2ccc(-c3ccc(-c4nc5ccc(F)cc5[nH]4)s3)cc2)C1` (stereo not drawn) [TCMDC-133821] the figure was -16.69%; with `COc1ccc2nccc(NN=Cc3ccncc3)c2c1` [TCMDC-142033], 25.13%; with `CCc1nn2c(Nc3ccncc3)cc(C)nc2c1-c1ccccc1` [TCMDC-124917], 106.8%.
Take `COc1ccc2nc(N3CCN(C(=O)OC(C)(C)C)CC3)nc(NCCCc3ccccc3)c2c1` [TCMDC-138361]: the “% Inhibition” value turned out to be 104.5%.
With `CN(CCCCNC(=O)/C=C/c1ccccc1)C1CC2(CCN(C(=O)OC(C)(C)C)CC2)c2ccccc21` (centres unmarked) [TCMDC-132882], the “% Inhibition” value was -12.8%.
As for `COc1cccc2cc(C(=O)N[C@@H](CC(C)C)C(=O)Nc3cc(F)ccc3Br)oc12` [TCMDC-135547], the “% Inhibition” value was 2.093%.
Then `Cn1nccc1C(=O)NCCNCc1cccc(-c2csc(-c3nc4ccccc4[nH]3)c2)c1` [TCMDC-133002], with -62.03%.
Then `CC(C)(C)c1ccc(NC(=O)c2cccc(CN3CCN(Cc4cccc(O)c4)CC3)c2)cc1` [TCMDC-136604], with -36.18%; and `COc1cccc(OC)c1C(=O)N1CCC2(CC1)C(=O)N(CC(=O)NC1CCCCC1)CN2c1ccccc1` [TCMDC-125168], with -28.41%.
Then `COc1cc(Cc2cnc(N)nc2N)ccc1OCc1ccc(F)c(F)c1` [TCMDC-138591], with 9.532%; and `O=C(Nc1cccc(CN2CCCN(Cc3cccc(O)c3)CC2)c1)c1ccc(-c2ccccc2)cc1` [TCMDC-141848], with 31.74%.
Regarding `CN(C)CCOc1ccc(/C(=C(/CCCn2ccnc2)c2ccccc2)c2ccc(O)cc2)cc1` [TCMDC-138900], the “% Inhibition” value is given as -20.55%.
Take `CC1(C)CC(NC(=O)NC2CCN(Cc3ccccc3)CC2)CC(C)(CNC(=O)NC2CCN(Cc3ccccc3)CC2)C1` (stereo not drawn) [TCMDC-139018]: the “% Inhibition” value turned out to be 101.1%.
With `COc1cc2c(cc1OC)C(C(=O)Nc1cc(OC)c(OC)c(OC)c1)C(c1ccc(SC)cc1)N(C)C2=O` (stereo not drawn) [TCMDC-125151] the figure was 59.65%.
Turning to `Cn1c(NC(=O)C2CCC(CNC(=O)c3ccc(O)c(-c4cccc([N+](=O)[O-])c4)c3)CC2)nc2ccccc21` (centres unmarked) [TCMDC-140883], the “% Inhibition” value is 1.197%.
Then `CC(C)[C@H](NC(=O)c1ccc(O)c(-c2ccc(Cl)c(Cl)c2)c1)C(=O)NCCN1CCOCC1` [TCMDC-140850], with -3.222%; and `C=CCCCNCC(NCCCNc1cc(=O)c2ccccc2[nH]1)c1cc(Br)cc(Br)c1` (centres unmarked) [TCMDC-140371], with -52.81%; and `CCC(C)NCC(O)(c1ccc(Cl)cc1)c1ccc(Cl)cc1` (centres unmarked) [TCMDC-123502], with 68.55%.
Then `CCc1nc2c(cnn2CC)c(NC2CCOCC2)c1CNC(=O)N1CCOCC1` [TCMDC-136620], with 94.41%; and `COc1ccc(CN2CCC(NCc3ccc(C(F)(F)F)cc3)CC2)cc1` [TCMDC-141653], with 11.64%.
`CCNc1cc(C(=O)N[C@@H](Cc2ccccc2)[C@H](O)CNC2CC3CCC2C3)cc(N2CCCCS2(=O)=O)c1` (stereo partly drawn) [TCMDC-135107]: the “% Inhibition” value was 91.01%.
On to `Cc1cc(CN2CCN(CCOC(c3ccccc3)c3ccccc3)CC2)ccc1O` [TCMDC-135695], for which the “% Inhibition” value was -7.709%.
Then `COc1cc2nc(SCC(C)C)n(CCCn3ccnc3)c(=N)c2cc1OC` [TCMDC-125667], with 47.91%; and `COc1cc(Cc2cnc(N)nc2N)cc(OCCCc2cc(OCc3ccccc3)no2)c1OC` [TCMDC-138084], with 0.05649%; and `COc1ccccc1NC(=O)Nc1ccc(-c2ccc(-c3nc4cccc(C)c4[nH]3)s2)cc1` [TCMDC-133201], with -21.27%.
With `O=[N+]([O-])c1ccc(Nc2nc(N/N=C/c3cc(Cl)cc(Cl)c3O)nc(Nc3ccccc3)n2)cc1` [TCMDC-123854] the figure was 16.66%; with `C[C@H](Cc1ccc(C[C@@H](C)NCC(O)c2cc(Cl)c(N)c(Cl)c2)cc1)NCC(O)c1cc(Cl)c(N)c(Cl)c1` (some centres unmarked) [TCMDC-131548], 39.43%; with `O=C1NC(c2ccc(N3CCCCCC3)cc2)Nc2ccccc21` (centres unmarked) [TCMDC-125058], 38.08%.
Then `COc1ccccc1N1CCN(CCCCNC(=O)c2ccc(NC(=O)c3ccc(OC(F)(F)F)cc3)cc2)CC1` [TCMDC-137780], with -5.009%; and `CCc1cn(C)c2c(N3CCCC3=O)cc(C(=O)N[C@@H](Cc3ccccc3)[C@H](O)CNC(C)(C)c3cccc(C(F)(F)F)c3)cc12` [TCMDC-135197], with 87.86%.
In the case of `COc1cccc(CC(=O)N2CCC(n3c(C)nc4ccc(C)cc43)CC2)c1` [TCMDC-124791], the “% Inhibition” value amounted to 93.69%.
Regarding `N#Cc1ccc(NC(=O)Nc2ccc3c(c2)CCN(C2CCC2)CC3)cc1` [TCMDC-135861], the “% Inhibition” value is 25.77%.
With `O=C(O[C@@H]1CN[C@H](C#Cc2cc3ncnc(Nc4ccc5c(cnn5Cc5cccc(F)c5)c4)c3s2)C1)N1CCCC1` [TCMDC-135355] the figure was -4.612%.
Then `Cc1nc(-c2ccncc2)sc1C(=O)Nc1ccc(Cl)cc1C(=O)Nc1ccc(Cl)cc1` [TCMDC-136515], with 3.625%; and `O=C(Nc1ccccc1)Nc1cccc(-c2nn3c(OCCN4CCCC4)cccc3c2-c2ccncc2)c1` [TCMDC-135539], with 44.29%.
Then `COc1ccc2nccc([C@@H](O)CN3CCC(NCc4ccc5c(n4)NCCC5)CC3)c2c1` [TCMDC-141460], with 44.65%; and `Cn1cncc1C(=O)Nc1cccc(-c2cccc(-c3nc4ccc(F)cc4[nH]3)c2)c1` [TCMDC-137058], with 82.61%.
On to `Cc1cc(N(C)C)nc(Nc2ccc(NC(=O)c3ccc(F)cc3)cc2)n1` [TCMDC-124723], for which the “% Inhibition” value is given as 5.364%.
With `Cc1[nH]nc2cc(F)c(-c3cc(OC[C@@H](N)Cc4ccccc4)cnc3-c3ccoc3)cc12` [TCMDC-136295] the figure was 10.29%; with `Cc1cc(=O)c2cc(-c3ccc(OC(F)(F)F)cc3)ccc2[nH]1` [TCMDC-137042], 32.81%; with `CC(C)CNCc1ccc(OCc2cccc(COc3ccc(CNCC(C)C)cc3I)c2)c(I)c1` [TCMDC-137260], 108.7%.
For the compound `CCCC(CNCc1cccc(C)c1)CNc1cc(=O)c2ccccc2[nH]1` (stereo not drawn) [TCMDC-139435], the “% Inhibition” value stood at 10.27%.
With `O=C(NC1CCCCC1)N(Cc1ccc(-c2cccc(CNCc3ccc4c(c3)OCO4)c2)cc1)C1CCN(Cc2ccccc2)CC1` [TCMDC-140640] the figure was 55.3%.
In the case of `Cc1cc(-c2nc3cncc(-c4cccc(CN5CCCC5Cc5cccnc5)c4)c3n2C)nn1C` (stereo not drawn) [TCMDC-135046], the “% Inhibition” value is reported as -7.326%.

The % Inhibition is the relative decrease from the control value, in per cent.

The values are drawn from paper PMC4552634, “A New Set of Chemical Starting Points with Plasmodium falciparum Transmission-Blocking Potential for Antimalarial Drug Discovery” (PLoS ONE, 2015).
